Screens as filed in PubChem.
The list is not random: actives were taken first. Their share in the collection is about 1.1%.
MT1-MMP txn act: MT1-MMP promoter reporter activation – cell-based, luciferase luminescence, primary screen. HT1080 MT1-MMP promoter luciferase reporter, overnight; hits give high values. activation factor at 10 µM. hit rate 0.16% among 86,000;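 active = activation factor of at least 2 for MT1-MMP transcription at 10 µM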
TNAP act mid DEA: human TNAP enzyme activators, primary screen, biochemical, luminescent, intermediate phosphate acceptor level; Alkaline phosphatase, tissue-nonspecific isozyme (Homo sapiens), P05186; purified TNAP, CDP-star luminescence, 100 mM DEA, 30 min; hits give high values; scale: 0 levamisole-inhibited, 1 vehicle-only enzyme; activation factor at 20 µM; AID 813, 2007; 64,000 tested, under 10 active;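 active = activation factor of at least 2 at 20 µM, relative to controls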
Target sequence (P05186 whole entry, looked up): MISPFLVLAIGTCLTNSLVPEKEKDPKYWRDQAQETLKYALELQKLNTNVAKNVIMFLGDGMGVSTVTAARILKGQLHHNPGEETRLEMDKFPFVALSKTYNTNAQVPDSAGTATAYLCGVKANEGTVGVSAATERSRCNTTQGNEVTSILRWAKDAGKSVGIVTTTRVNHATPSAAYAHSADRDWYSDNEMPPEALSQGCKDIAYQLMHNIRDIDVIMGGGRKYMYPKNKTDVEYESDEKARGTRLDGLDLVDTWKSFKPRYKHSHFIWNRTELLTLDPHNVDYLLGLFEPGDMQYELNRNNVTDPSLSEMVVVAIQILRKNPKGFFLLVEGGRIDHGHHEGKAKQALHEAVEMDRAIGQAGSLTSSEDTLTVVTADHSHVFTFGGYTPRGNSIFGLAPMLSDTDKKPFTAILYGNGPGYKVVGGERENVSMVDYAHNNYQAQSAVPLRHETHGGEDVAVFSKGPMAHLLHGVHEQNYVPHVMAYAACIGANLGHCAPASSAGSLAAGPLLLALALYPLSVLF
HER2 expr 66K: inhibitors of Her2 protein expression, primary screen, SKBR-3 cells, AlphaScreen, 66K library | Receptor tyrosine-protein kinase erbB-2 (Homo sapiens), P04626 | SKBR-3 HER2 protein level, 18-24 h; hits give low values | HER2 level % of control, % at 10 µM | hit rate 0.69% among 65,000;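 active = HER2 level under 5% of the carrier-only control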;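 note: 100% = DMSO carrier and 0% = 500 nM PU-H71 HSP90 inhibitor; lower value means stronger loss of Her2 protein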
E coli RNAP: E. coli RNAP inhibitors, biochemical; AID 559, 2006; inhibition, %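 (tested at 10 µM)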; hit rate 0.2% among 62,000; DNA-directed RNA polymerase subunit beta (Escherichia coli (strain K12)), P0A8V2; E. coli RNA polymerase, fluorescence transcription assay; in the data active = inhibition above about 20%;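 note: 0% = enzyme without compound and 100% = no enzyme blank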
Hsp90 inh: tumor Hsp90 inhibitors, primary screen, cell lysate, fluorescence polarization, NCI-N417 lysate; Heat shock protein HSP 90-alpha (Homo sapiens), P07900; Cy3B-geldanamycin FP displacement; inhibition, % at 30 µM; hit rate 0.35% among 64,000;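 active = inhibition above 50%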;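 note: 0% = tracer plus lysate wells and 100% = tracer alone without lysate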
HePTP inh: inhibitors of human HePTP phosphatase, primary screen, biochemical, absorbance, leukemia target; recombinant HePTP phosphatase activity, OD absorbance; inhibition, % at 20 µM; hit rate 0.64% among 110,000; AID 521, 2006; in the data active = inhibition above about 50%;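 note: plate controls were vehicle for no effect and reference inhibitor for full effect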
* hit, by the source's call.

c1ccc(-c2ccc(Oc3nc4ccccc4n4cnnc34)cc2)cc1 was read as HePTP inh -4.
Screening O=S(=O)(NC1CCc2ccccc21)c1ccc(S(=O)(=O)N2CCCC2)cc1 (stereo unspecified) returned MT1-MMP txn act 1.1, TNAP act mid DEA 0.8, HER2 expr 66K 92, E coli RNAP 4, Hsp90 inh 92* and HePTP inh 5.
`O=C(CCCCCn1c(=S)[nH]c2cc3c(cc2c1=O)OCO3)N1CCN(Cc2ccccc2)CC1` gave MT1-MMP txn act 1, TNAP act mid DEA 0.9, HER2 expr 66K 56, E coli RNAP 4, Hsp90 inh -4 and HePTP inh 6.
For CCCCCCOC(=O)C(C#N)c1nc2ccccc2nc1N1CCN(C)CC1 (stereo unspecified) the results were MT1-MMP txn act 1, TNAP act mid DEA 0.7, HER2 expr 66K -4.8*, E coli RNAP 6, Hsp90 inh -11 and HePTP inh 11.
For Cc1ccc(NC(=O)Cn2cnc3c(cnn3C(C)(C)C)c2=O)cc1 the results were MT1-MMP txn act 1.2, TNAP act mid DEA 1, HER2 expr 66K 84, E coli RNAP 22*, Hsp90 inh -2 and HePTP inh 3.
Screening O=C(Nc1ccc2nn(-c3ccc(F)cc3)nc2c1)c1cccc(Br)c1 returned HePTP inh 57*.
Screening C=CCN1C(=O)/C(=C\c2ccc(-c3cc(Cl)cc(Cl)c3)o2)SC1=S returned HePTP inh -11.
CCOC(=O)c1c(C)[nH]c(N=Nc2cccc(OC)c2)c1C was read as HePTP inh 103*.
`N#CC1=C(N)NC(SCC(=O)c2ccc(Cl)cc2)=C(C#N)C12CCCC2` gave MT1-MMP txn act 1.1 and HePTP inh 104*.
`CCCCOc1cccc(C(=O)Nc2ccc(C)cc2[N+](=O)[O-])c1` gave HePTP inh -12.
CCn1nc(C)c(Cc2c(C)nn(CC)c2C)c1C was read as HePTP inh 104*.
C=CCN1CCc2c(cc(O)c(O)c2Cl)C(c2ccccc2)C1 (stereo unspecified) was read as Hsp90 inh 76*.
For COC(=O)c1ccc(NC(=O)CC2Nc3ccccc3NC2=O)cc1 (stereo unspecified) the results were HePTP inh -20.
Screening O=c1[nH]c(Nc2nc3ccccc3o2)nc2c1CCCC2 returned MT1-MMP txn act 1.5, TNAP act mid DEA 1, HER2 expr 66K -3.3*, E coli RNAP 5, Hsp90 inh -2 and HePTP inh 7.
`O=C(CCNc1ccc(I)cc1)c1cccs1` gave HePTP inh 9.
`COc1cc(C(=O)N/C(N)=N/c2nc3ccccc3o2)cc(OC)c1OC` gave HePTP inh 6.
For COC(=O)c1cccc(NC(=O)c2c(-c3ccccc3Cl)noc2C)c1 the results were HePTP inh -6.
For COc1ccc(OC)c(N2C(=O)CC(Cc3ccc(Cl)cc3)C2=O)c1 (stereo unspecified) the results were MT1-MMP txn act 1.2.
`COc1ccc(OC)c(NC(=O)COc2ccc(S(=O)(=O)NC(C)C)cc2)c1` gave MT1-MMP txn act 1, TNAP act mid DEA 0.9, HER2 expr 66K 77, E coli RNAP 21*, Hsp90 inh 3 and HePTP inh 11.
`C/C(=N\O)C(=O)C(CN1CCCCC1)CN1CCCCC1` gave MT1-MMP txn act 1.3, TNAP act mid DEA 0.9, HER2 expr 66K -12*, E coli RNAP 1, Hsp90 inh -2 and HePTP inh -14.
`Cc1c(-c2nc(N)nc(Nc3ccccc3)n2)oc2ccccc12` gave MT1-MMP txn act 2*, TNAP act mid DEA 0.9, HER2 expr 66K 264, E coli RNAP 5, Hsp90 inh 0 and HePTP inh -2.
CCC(C)c1ccc(NC(=O)c2cc(Br)ccc2OC)c(O)c1 (stereo unspecified) was read as HePTP inh -10.
For O=C(O)CCN1C(=O)/C(=C/c2ccc(-c3ccccc3[N+](=O)[O-])o2)SC1=S the results were HePTP inh 70*.
